In all, about 1,200 compounds went through this assay and about 360 (30%) were called active. The rule behind the calls is not given here. Only a sample is shown. Results with a measured potency or affinity are listed apart.

A short description of this test: bacterial growth inhibition, dose response, counter-screen, BacTiter-Glo luminescence, cherry-picked samples (AID 504843).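 Note: growth measured after 8 h incubation at 30 °C.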 The settings on record: BacTiter-Glo ATP luminescence; series mostly up to 15 µM. (In general: Counterscreens check selectivity or assay interference.)
Consider `O=C(O)CC(NCc1ccco1)C(=O)OCCc1ccccc1` (stereo unspecified), for which the outcome was inactive. As to `CC(/C=N/NC(=O)c1nnn(-c2nonc2N)c1C(C)C)=C\c1ccccc1`, the compound was called inactive. Turning to `CN1CCN(CCC(=O)Nc2ccc(OCc3ccccc3)cc2)CC1`, the compound was called inactive. Take `CCOc1ccc(NC(C(=O)Nc2cccc(C(C)=O)c2)c2ccccc2)cc1` (stereo unspecified): the compound was called inactive. Take `CCn1c(SCC(=O)Nc2ccc(OC)cc2)nc2c1c(=O)n(C)c(=O)n2C`: the result was inactive. On to `CC(C)(C)NC(=O)NC(=O)CSc1ccc(S(=O)(=O)N2CCOCC2)cn1`, for which the compound was classed as inactive. The result for `CN(c1ccccc1C(=O)Nc1ccc(S(=O)(=O)N2CCOCC2)cc1)S(C)(=O)=O` reads “inactive”; that for `Cc1nc(SCc2nc3ccccc3[nH]2)c2oc3ccccc3c2n1`, “inactive”. As to `O=c1/c(=C/c2ccc(O)c([N+](=O)[O-])c2)sc2nc3ccccc3n12`, the compound was called inactive. As to `COc1ccc([N+](=O)[O-])cc1/C=N/NC(=O)Cc1ccccc1`, the compound was called inactive.

As to `CC(SCC(=O)Nc1ccc(F)cc1)c1nc2ccccc2c(=O)[nH]1` (stereo unspecified), the outcome was inactive. In the case of `Cc1nc2c(=O)n(-c3cccc(C(F)(F)F)c3)nc(C)c2s1` it was “inactive”. As to `CCN1CCCC1CNC(=O)C(=O)NC(C)C` (stereo unspecified), the compound was classed as inactive. Take `CCN1CCCC1CNCc1cccc(OC)c1OCc1ccc(F)cc1` (stereo unspecified): the result was inactive.

For the compound `O=C(O)c1sccc1OCc1ccccc1`, the result was inactive. In the case of `CCOc1ccc(Br)cc1CNCCN1CCOCC1` it was “inactive”; in that of `O=C(CCC1CCCCC1)NCCN1CCOCC1`, “inactive”; in that of `COc1ccc(N=Cc2nc(-c3ccccc3)oc2OC(=O)c2ccccc2)cc1`, “inactive”. In the case of `CCNc1nc(OC)nc(Oc2ccc(=O)n(-c3ccccc3)n2)n1`, the result was inactive. The result for `Clc1ccc(-c2csc(-c3cccnc3)n2)s1` reads “inactive”; that for `Nc1nc2ccc([N+](=O)[O-])c(N)c2s1`, “inactive”; that for `CCSC(=O)NC12CC3CC(CC(C3)C1)C2`, “inactive”.

In the case of `O=C(CSc1nc2ccccc2c(=O)n1CCCN1CCOCC1)Nc1ccc2c(c1)OCO2`, the outcome was inactive.

For `O=C(O)c1ccccc1-c1nc2ccccc2c(=O)n1O`, the outcome was inactive. In the case of `CN(C(=O)COC(=O)CNC(=O)C12CC3CC(CC(C3)C1)C2)C1CCS(=O)(=O)C1` (stereo unspecified), the call was inactive. In the case of `N#CC1=C2SCC(O)(c3ccccc3)N2C(=O)CC1c1ccccc1F` (stereo unspecified), the outcome was inactive.

For `COc1cc2c(cc1OC)C(c1cccc(F)c1)CC(=O)N2` (stereo unspecified), the result was inactive. Regarding `COc1ccc(C2CC(=O)Nc3n[nH]c(-c4ccccc4)c32)cc1OC` (stereo unspecified), the call was inactive. For `Cc1csc(N2CCCC2c2nc3cc(C(F)(F)F)ccc3n2CCOCCO)n1` (stereo unspecified), the compound was classed as inactive. Turning to `CN1C2CCC1CC(NS(=O)(=O)c1cc(Cl)c(Cl)cc1Cl)C2` (stereo unspecified), the compound was classed as inactive.

`CC(C)(C)c1ccc(C(=O)O)c(C(=O)c2ccc(C(=O)O)cc2)c1`: the compound was called inactive. `CN(C)c1ccc(C(=O)n2nnc3ccccc32)cc1`: the result was inactive. For the compound `Nc1nnc(-c2cn(-c3ccccc3)nc2-c2ccc(Cl)cc2)o1`, the call was inactive. Take `Cc1cccc(CNC(=O)C2CCCN(c3nn4c(=O)cc(C)nc4s3)C2)c1` (stereo unspecified): the outcome was inactive.

Regarding `COc1ccc(CNC(=O)Cn2nnc(-c3ccc(NC(=O)C4CCCCC4)cc3)n2)cc1`, the compound was classed as inactive. In the case of `CCc1ccc(NS(=O)(=O)c2ccc3[nH]cc(C(=O)N4CCCCC4)c(=O)c3c2)cc1` it was “inactive”; in that of `C/C(=N\NC(=O)c1cccc(O)c1)c1cccc(NC(=O)c2ccc(F)cc2)c1`, “inactive”. In the case of `CCOC(=O)CNS(=O)(=O)Cc1ccccc1`, the compound was called inactive. With `CC(=O)NCC(=O)OCC(=O)c1ccc(C)cc1`, the outcome was inactive. Take `CCCCCn1c(CNC(=O)c2cccs2)nc2ccccc21`: the outcome was inactive. With `Cc1cccc(NC(=S)NC(C)CCc2ccccc2)c1` (stereo unspecified), the result was inactive.

In the case of `CCOC(=O)c1c2c3c(c(Cl)ccc3[nH]c1=O)C(=O)c1ccccc1-2`, the result was inactive. In the case of `CCc1ccccc1NC(=O)CSc1nnc(-c2ccco2)n1N`, the result was inactive. Consider `Cc1ccc(S(=O)(=O)Nc2ccnc(-c3cccnc3)n2)cc1`, for which the compound was called inactive.

On to `Clc1ccccc1-c1ccc2ncnc(NCc3cccnc3)c2c1`, for which the outcome was inactive. Consider `Cc1ccc(/C=N/NC(=O)c2ccc(Cn3cc([N+](=O)[O-])cn3)o2)cc1`, for which the outcome was inactive.

As for `CC(C)(C)OC(=O)N[C@@H](Cc1ccccc1)[C@H](O)c1ccco1`, the compound was called inactive. As to `CCCc1cc(=O)oc2cc(OCC(=O)N(C)C)c(Cl)cc12`, the outcome was inactive. For `COc1ccc(C(CNC(=O)c2cc(SC)ccc2Cl)N(C)C)cc1` (stereo unspecified), the call was inactive. The result for `O=C(NC(=S)NNC(=O)c1ccccc1O)c1ccccc1` reads “inactive”. As for `O=C(c1ccco1)N1CCN(C(=O)c2ccc(CS(=O)c3ccc(F)cc3)o2)CC1` (stereo unspecified), the outcome was inactive. With `CCC(=NCCc1ccc(OC)c(OC)c1)C1=C(O)CC(C)(C)CC1=O`, the compound was called inactive.

As for `COCCNC(=O)c1c[nH]c2ccc(S(=O)(=O)N3CCc4ccccc43)cc2c1=O`, the result was inactive. The result for `COc1cc(OC)cc(C(=O)NC2CC(C)(C)NC(C)(C)C2)c1` reads “inactive”. In the case of `CC(=O)c1cc(CN2CCCCC2)cc(OC(C)C)c1` it was “inactive”; in that of `CCc1cc2c(=O)n(C(C)C(=O)OC3CCCCC3)cnc2s1` (stereo unspecified), “inactive”; in that of `O=C(Nc1cc(N2CCOCC2)ncn1)c1ccccc1`, “inactive”. Take `COc1ccccc1N1C(=NC(=O)CCc2ccccc2)SC2CS(=O)(=O)CC21` (stereo unspecified): the compound was called inactive. On to `CCCn1c2c(c(=N)c3c1CCC3)CCCC2`, for which the compound was called inactive. The result for `CC(=O)c1ccc(NC(=O)C2CCCN2S(=O)(=O)c2cccc3cccnc23)cc1` (stereo unspecified) reads “inactive”; that for `CC(C)(C#N)NC(=O)C1CCCN1S(=O)(=O)c1ccc2ccccc2c1` (stereo unspecified), “inactive”; that for `Cc1ccc(S(=O)(=O)NC(C)(C)CSc2nnc(Nc3ccccc3)s2)cc1`, “inactive”. In the case of `Cc1ccc(NC(=O)CN2CCN(c3ccccn3)CC2)c(Cl)c1` it was “inactive”; in that of `O=C(CN1CCCCC1)Nc1cc(Cl)ccc1Cl`, “inactive”; in that of `CCC1Nc2ncnc(N3CCOCC3)c2N(Cc2ccc(Cl)cc2)C1=O` (stereo unspecified), “inactive”.

As for `O=C(Nc1cccnc1Cl)c1noc2c1CCc1ccccc1-2`, the compound was classed as inactive. As for `CC1=C(C#N)C(c2cn(-c3ccccc3)nc2-c2cccs2)C(C#N)=C(C)N1`, the compound was called inactive. The result for `CC(=O)Nc1cccc(-c2csc(Nc3cc(C)ccn3)n2)c1` reads “inactive”; that for `O=C(O)c1ccc(NC2=C(N3CCOCC3)C(=O)c3ccccc3C2=O)cc1`, “inactive”; that for `Cc1cccc(OCC(O)Cn2c(=N)n(CCN3CCOCC3)c3ccccc32)c1` (stereo unspecified), “inactive”. The result for `COC(=O)COc1cccc(NC(=O)c2cccc(C)c2)c1` reads “inactive”.
